Results: PubChem BioAssay AID652197 (Broad Institute, 2013)
Where “and” joins values, the source holds several entries; their conditions need not be identical. Identical values can stand only once. Hit rate of the full screen: of about 340,000 compounds, about 500 (0.15%) were called active. The entries come from a sample that favours actives as a whole. Unmarked numbers belong to inactive results.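 How the source made its calls: active means mean replicate inhibition of at least 30%, or all replicates individually reaching that 30% level; inactive means mean below 30% and not every replicate reaching it.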

target: Endoplasmic reticulum aminopeptidase 1 (Homo sapiens) (UniProt Q9NZ08); test: inhibition of ERAP1 peptide trimming enzyme – biochemical, single point, plate reader, primary screen (AID 652197); conditions: recombinant ERAP1, Leu-AMC fluorescence, 60 min; at 10.7 µM; stronger effect = higher value;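 further: 0% = neutral control wells and 100% = L-leucinethiol positive control wells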
Sequence (Q9NZ08 whole entry, looked up): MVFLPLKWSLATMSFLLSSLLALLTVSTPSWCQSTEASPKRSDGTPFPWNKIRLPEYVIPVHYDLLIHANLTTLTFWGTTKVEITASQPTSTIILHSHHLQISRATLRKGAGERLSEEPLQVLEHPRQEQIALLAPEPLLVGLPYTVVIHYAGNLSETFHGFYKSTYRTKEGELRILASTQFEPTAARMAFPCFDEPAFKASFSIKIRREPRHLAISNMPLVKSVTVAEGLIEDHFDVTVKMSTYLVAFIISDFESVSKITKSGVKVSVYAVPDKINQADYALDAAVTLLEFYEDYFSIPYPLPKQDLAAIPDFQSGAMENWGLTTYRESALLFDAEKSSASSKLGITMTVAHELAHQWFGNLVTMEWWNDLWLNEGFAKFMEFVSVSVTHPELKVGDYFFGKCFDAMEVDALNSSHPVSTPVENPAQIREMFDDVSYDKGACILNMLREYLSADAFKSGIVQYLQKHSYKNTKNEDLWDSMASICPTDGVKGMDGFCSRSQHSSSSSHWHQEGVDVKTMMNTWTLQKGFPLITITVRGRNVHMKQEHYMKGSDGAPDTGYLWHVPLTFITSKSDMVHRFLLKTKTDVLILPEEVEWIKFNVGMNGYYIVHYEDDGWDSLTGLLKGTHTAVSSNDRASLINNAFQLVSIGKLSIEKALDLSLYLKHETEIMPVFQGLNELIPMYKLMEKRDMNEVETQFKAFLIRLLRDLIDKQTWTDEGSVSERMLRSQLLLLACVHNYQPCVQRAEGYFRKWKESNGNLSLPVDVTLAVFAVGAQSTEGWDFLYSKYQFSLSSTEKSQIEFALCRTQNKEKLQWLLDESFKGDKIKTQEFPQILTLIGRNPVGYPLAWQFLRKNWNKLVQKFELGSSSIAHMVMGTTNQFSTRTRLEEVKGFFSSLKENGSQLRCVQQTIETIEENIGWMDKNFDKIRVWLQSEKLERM

| SMILES | inhibition |
| --- | --- |
| Cc1ccc(COC(=O)CN2C(=O)NC3(CCCC3)C2=O)cc1 | -3.32% |
| Nc1nc(NCC(=O)O)nc(N2CCCCCC2)c1[N+](=O)[O-] | 4.98% |
| CO[C@@H](CN(C)S(=O)(=O)c1ccccc1)[C@H](C)CN(Cc1ccccc1Cl)[C@H](C)CO | -0.894% |
| O=C(C[C@H]1CC[C@H]2[C@@H](COC[C@@H](O)CN2CC2CCCC2)O1)NCC1CC1 | -1.66% |
| COc1ccc(CN(C)C[C@H]2OCCCC[C@H](C)Oc3ccc(NS(=O)(=O)c4ccc(C)cc4)cc3C(=O)N([C@@H](C)CO)C[C@H]2C)cc1 | 0.631% |
| O=C(NCC1CC1)[C@@H]1[C@@H](CO)[C@@H]2Cn3c(ccc(C4=CCCC4)c3=O)[C@H]1N2CCC(F)(F)F | 6.29% |
| COc1ccc(CC2c3cc(OC)c(OC)cc3CC[N+]2(C)CCC(=O)OCCCCCOC(=O)CC[N+]2(C)CCc3cc(OC)c(OC)cc3C2Cc2ccc(OC)c(OC)c2)cc1OC (configuration not stated) | -5.26% |
| C[C@@H]1CN([C@@H](C)CO)C(=O)c2cc(NC(=O)Nc3ccc(F)cc3)ccc2O[C@H]1CN(C)CC1CCCCC1 | -0.385% |
| COc1ccccc1S(=O)(=O)N1C[C@@H]2N[C@H](C1)C2c1ccc(-c2cccc(C)c2)cc1 (some centres not stated) | 4.06% and 6.11% |
| Cc1c(C)c2c(OCC(=O)N[C@@H](C(=O)O)c3ccccc3)cc3c(c2oc1=O)CCC(C)(C)O3 | 31.7% (active) |
| Cc1ccc(S(=O)(=O)Nc2ccc3c(c2)C(=O)N([C@@H](C)CO)C[C@@H](C)[C@H](CN(C)C(=O)NC(C)C)OCCCC[C@H](C)O3)cc1 | -4.09% |
| C[C@@H]1CN([C@H](C)CO)C(=O)Cc2cc(NC(=O)CCC(F)(F)F)ccc2O[C@@H]1CN(C)CC1CCCCC1 | 0.143% |
| CO[C@@H]1CN(C)C(=O)c2cc(NC(=O)C3CCOCC3)ccc2OC[C@@H](C)NC[C@@H]1C | 1.93% |
| O=C(Cc1ccccc1)N1CC[C@@H]2[C@H](CO)Nc3ccc(-c4ccccc4)cc3[C@@H]21 | 4.96% |
| CO[C@@H]1CC[C@@H]2CCOc3c(C#N)cccc3C(=O)N(C)C[C@H](C)C(=O)N(C)C[C@H]1O2 | 0.999% |
| COc1ccc2c3c(n(C)c2c1)[C@@H](CO)N(C(=O)CN1CCOCC1)CC31CCN(C(=O)C2CC2)CC1 | -0.976% |
| COc1ccc(CNC(=O)C[C@H]2C[C@@H]3c4cc(NC(=O)NC5CCCC5)ccc4O[C@@H]3[C@H](CO)O2)cc1 | 2.29% |
| COCCNC(=O)c1snc2ccc(Cl)cc12 | -4.43% |
| COc1ccc2sc(-c3ccc(N(C)C)cc3)c(C#CCO)c2c1 | 0.776% |
| C[C@@H]1CN([C@@H](C)CO)C(=O)c2cc(NC(=O)C3CCCCC3)ccc2O[C@@H](C)CCCCO[C@H]1CN(C)C(=O)CCC(F)(F)F | -1.11% |
| Cc1noc(C)c1NC(=O)Nc1ccc2c(c1)C(=O)N([C@H](C)CO)C[C@H](C)[C@@H](CN(C)S(C)(=O)=O)OCCCC[C@H](C)O2 | -4.94% |
| Cc1ccc(CCCOC(=O)C[N+]2(C)CCCC2)cc1 | 106% (active) |
| CCCc1cn(CC[C@@H]2CC[C@H](NS(=O)(=O)c3ccccc3Cl)[C@H](CO)O2)nn1 | 4.02% |

| SMILES | inhibition |
| --- | --- |
| C/C=C/c1ccc([C@H]2[C@@H](CO)N(C(=O)CN(C)C)C23CN(C(=O)C2CCCC2)C3)cc1 | -0.32% |
| CC(C)NC(=O)N(C)C[C@@H]1Oc2ccc(N(C)C)cc2CC(=O)N([C@H](C)CO)C[C@@H]1C | 2.87% |
| C[C@@H]1CCCCO[C@H](CN(C)C)[C@@H](C)CN([C@H](C)CO)C(=O)c2cc(N(C)C)ccc2O1 | -1.68% |
| O=S(=O)(c1ccc(F)cc1)N1CC[C@@H]2[C@@H](CO)Nc3ccc(-c4ccccc4F)cc3[C@@H]21 | 1% |
| Cc1ccc(CCCOC(=O)C[N+]2(C)CCCCC2)cc1 | 30.8% (active) |
| C[C@@H]1CN([C@H](C)CO)C(=O)c2cc(NS(=O)(=O)c3cn(C)cn3)ccc2O[C@@H](C)CCCCO[C@H]1CN(C)C | 11.1% |
| C[C@H](NC(=O)[C@@H]1[C@@H](CO)[C@@H]2Cn3c(ccc(-c4cccc(F)c4)c3=O)[C@@H]2N1C)c1ccccc1 | 5.74% |
| C/C=C/c1ccc2c(c1)O[C@H](CN(C)Cc1cccc(F)c1)[C@H](C)CN([C@H](C)CO)S2(=O)=O | 3.38% |
| COCCNC(=O)CSc1nc(N)c(NC(=O)c2ccco2)c(=O)[nH]1 | -7.96% |
| O=C(Nc1cc(F)ccc1F)N[C@H]1CC[C@@H](CCn2cc(C3CCCC3)nn2)O[C@@H]1CO | 0.545% |
| CO[C@@H]1CC[C@@H]2CCOc3ccc(C#N)cc3C(=O)N(C)C[C@@H](OC)[C@@H](C)C(=O)N(C)C[C@H]1O2 | -4.56% |
| COc1ccc(C(=O)NCc2nnc(SCC(=O)NC3=NCCS3)n2C)cc1 | 1.94% |
| CO[C@@H]1CN(C)C(=O)c2cc(NC(=O)NC3CCCC3)ccc2OC[C@H](C)NC[C@H]1C | 1.04% |
| C[C@@H]1CCCCO[C@H](CN(C)Cc2ccc(C(F)(F)F)cc2)[C@@H](C)CN([C@@H](C)CO)C(=O)c2cc(NC(=O)c3ccncc3)ccc2O1 | -3.82% |
| O=C(CN1C(=O)NC2(CCCCC2)C1=O)N1CCN(C(=O)c2cccs2)CC1 | 37.4% (active) |
| CN1CCCc2nc(-c3ccccc3)ccc21 | 0.84% |
| COc1ccc(S(=O)(=O)N(C)C[C@@H]2Oc3ccc(NC(=O)C4CC4)cc3CC(=O)N([C@@H](C)CO)C[C@H]2C)cc1 | -1.45% |
| CN(C)C(=O)c1cccc(-c2ccc([C@H]3[C@@H](CO)N4C(=O)CN(C(=O)C5CC5)C[C@@H]34)cc2)c1 | 0.435% |
| O=C(C[C@H]1C=C[C@H](NC(=O)Nc2cc(F)ccc2F)[C@@H](CO)O1)NCc1ccccn1 | -1.22% |
| C/C=C/c1ccc([C@H]2[C@H](CO)N(C(=O)CN(C)C)C23CN(C(=O)C2CC2)C3)cc1 | -1.65% |
| O=C(C[C@@H]1C=C[C@H](NC(=O)CN2CCOCC2)[C@@H](CO)O1)NCc1cccc(F)c1 | 0.919% |
| COc1cccc(S(=O)(=O)N2[C@@H]3CNC[C@H]2C3c2ccc(-c3ccccc3OC)cc2)c1 (some centres not stated) | -1.91% and -0.285% |
| Cc1ccc(S(=O)(=O)CCC(=O)OCC(=O)NCCc2ccc(S(N)(=O)=O)cc2)cc1 | -0.437% |

| SMILES | inhibition |
| --- | --- |
| O=C(C[C@@H]1CC[C@H](NC(=O)CN2CCOCC2)[C@@H](CO)O1)NCCc1ccccc1 | 0.528% |
| O=C1C(Cl)=C(Oc2ccccc2)C(=O)c2ccccc21 | 4.33% |
| O=C(Nc1ccccc1F)N[C@@H]1CC[C@@H](CCNC(=O)C2CC2)O[C@H]1CO | -0.77% |
| CC(C)C#Cc1cnc2c(c1)C(=O)N([C@H](C)CO)C[C@H](C)[C@@H](CN(C)C(=O)Nc1cc(F)ccc1F)O2 | 1.03% |
| C[C@@H]1CCCCO[C@H](CN(C)C(=O)c2ccccc2)[C@H](C)CN([C@@H](C)CO)C(=O)c2cc(NC(=O)Nc3ccc4c(c3)OCO4)ccc2O1 | -5.55% |
| Cc1ccc(CNC(=O)COC(=O)C2CCC2)cc1 | 1.31% |
| O=C(CN1C(=O)NC2(CCCCCC2)C1=O)NCc1cccs1 | -3.05% |
| COc1ccc(C#Cc2cnc3c(c2)C(=O)N([C@H](C)CO)C[C@@H](C)[C@@H](CN(C)C(=O)CN(C)C)O3)cc1 | 6.88% |
| CCC(=O)N1CC2(C1)[C@@H](c1ccc(C3=CCCC3)cc1)[C@@H](CO)N2C(=O)COC | -3.58% |
| Cc1ccccc1NC(=O)Cc1nc(COC(=O)CNC(=O)c2ccc(Cl)cc2Cl)cs1 | -1.49% |
| O=C(Cc1ccccn1)N[C@H]1CC[C@H](CCn2cc(-c3ccc(F)cc3)nn2)O[C@H]1CO | -3.36% |
| CCN(CC)CCn1cnc2c1c(=O)[nH]c(=O)n2Cc1ccccc1 | -0.129% |
| COc1ccc(CC(=O)NCc2nnc(SCC(=O)Nc3nccs3)n2C)cc1 | 1.32% |
| CC(=O)N(C1=C(Cl)C(=O)c2ccccc2C1=O)c1ccc(C(=O)O)cc1 | 84.4% (active) |
| O=C(OCC(=O)c1c[nH]c2ccccc12)c1cccc(O)c1 | -0.958% |
| COc1cccc(NC(=O)N[C@H]2C=C[C@H](CC(=O)NCc3ccccn3)O[C@@H]2CO)c1 | 6.83% |
| CO[C@@H]1CC[C@@H]2CCOc3c(C#N)cccc3C(=O)N(C)C[C@@H](OC)[C@@H](C)C(=O)N(C)C[C@H]1O2 | -3.74% |
| O=C(NCC[C@@H]1CC[C@@H](NS(=O)(=O)c2ccc(Cl)cc2)[C@@H](CO)O1)c1ccccc1F | -2.75% |
| O=C(Nc1cccc([N+](=O)[O-])c1)Nn1cnnc1 | -4.32% |
| O=C1CNC[C@H]2[C@@H](c3ccc(C4=CCCC4)cc3)[C@@H](CO)N12 | -1.67% |
| COc1ccccc1CN1[C@H](CO)[C@@H](c2ccccc2)C12CN(C(=O)c1cnccn1)C2 | 0.797% |
